Several values for one entry are separate records, joined by “and”; a condition that tells them apart may be missing. Identical values can stand only once. Results filed as inconclusive are left out. Activity calls are given as the source filed them. Rule for the calls, unless noted: active = hit-call score of the fitted dose curve at least 0.9, where 1 is the maximum; inactive = score below 0.9.
What was measured:
[1] = target: Nuclear respiratory factor 1 (Homo sapiens) (UniProt Q16656); assay: ATG_NRF1_CIS: Attagene CIS-FACTORIAL HepG2 Assay for human Nuclear Respiratory Factor 1 (NRF1) Orphan Gene (AID 2282987); conditions: HepG2 NRF1 cis-element reporter, Attagene multiplex; actives raise or lower the signal
Chain of Nuclear respiratory factor 1 (Homo sapiens) (Q16656 whole entry, looked up): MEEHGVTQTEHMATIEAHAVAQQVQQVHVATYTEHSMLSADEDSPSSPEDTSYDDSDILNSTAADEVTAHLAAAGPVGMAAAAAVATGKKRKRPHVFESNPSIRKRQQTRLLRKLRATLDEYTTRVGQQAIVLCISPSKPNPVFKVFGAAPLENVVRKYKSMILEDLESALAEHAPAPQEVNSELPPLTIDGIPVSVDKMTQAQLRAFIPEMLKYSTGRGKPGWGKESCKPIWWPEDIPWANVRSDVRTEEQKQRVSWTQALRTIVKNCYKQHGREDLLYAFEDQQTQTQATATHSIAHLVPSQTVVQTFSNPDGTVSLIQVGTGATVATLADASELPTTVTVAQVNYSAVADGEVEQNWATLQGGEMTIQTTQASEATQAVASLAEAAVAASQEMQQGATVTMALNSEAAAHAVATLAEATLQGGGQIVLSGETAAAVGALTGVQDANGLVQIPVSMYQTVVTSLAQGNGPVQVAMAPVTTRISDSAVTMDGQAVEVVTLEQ
Method in brief: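 Human hepatoma HepG2 cells carrying transfected promoter-regulated reporter units were incubated with test chemicals for 24 h. Reporter transcripts were measured by RT-PCR plus capillary electrophoresis, and endpoints derived by bidirectional fitting with DMSO as baseline.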

[2] = ATG_NFI_CIS: Attagene CIS-FACTORIAL HepG2 Assay for human Nuclear Factor I (NFI) (AID 2282989); conditions: HepG2 cis-regulatory reporter, NFI response element transcription; actives raise or lower the signal
Method in brief: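 Cells: human liver HepG2, transiently transfected with promoter-regulated reporter transcription units. Exposure 24 h. Detection: fluorescent RT-PCR products separated by capillary electrophoresis, normalised to DMSO negative control.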

[3] = target: Myc proto-oncogene protein (Homo sapiens) (UniProt P01106); assay: ATG_Myc_CIS: Attagene CIS-FACTORIAL HepG2 Assay for human Myelocytomatosis (Myc) Proto-Oncogene Transcription Factor (AID 2282990); conditions: HepG2, Attagene cis-reporter transcription factor activity; actives raise or lower the signal
Chain of Myc proto-oncogene protein (Homo sapiens) (P01106 whole entry, looked up, the tested form may be a part): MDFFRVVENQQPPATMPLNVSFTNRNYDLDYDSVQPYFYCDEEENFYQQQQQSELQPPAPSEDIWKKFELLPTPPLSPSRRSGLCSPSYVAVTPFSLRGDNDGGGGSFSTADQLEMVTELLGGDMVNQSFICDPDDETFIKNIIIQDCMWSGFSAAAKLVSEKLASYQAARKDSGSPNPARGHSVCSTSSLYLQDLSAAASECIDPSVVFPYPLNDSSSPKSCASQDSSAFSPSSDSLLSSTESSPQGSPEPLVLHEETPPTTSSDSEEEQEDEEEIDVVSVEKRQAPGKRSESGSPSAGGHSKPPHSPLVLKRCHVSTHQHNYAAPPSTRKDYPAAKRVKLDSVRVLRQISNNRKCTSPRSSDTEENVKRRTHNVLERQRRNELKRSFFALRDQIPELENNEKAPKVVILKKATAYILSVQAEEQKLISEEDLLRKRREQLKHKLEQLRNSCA
Method in brief: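 After 24 h chemical treatment of HepG2 cells carrying multiplexed cis-regulated reporter constructs, reporter transcripts quantified by RT-PCR and capillary electrophoresis of fluorescent fragments. Gain or loss fitted against DMSO baseline.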

[4] = ATG_NF_kB_CIS: Attagene CIS-FACTORIAL HepG2 Assay for human Nuclear Factor Kappa B (NF-kB) (AID 2282991); conditions: HepG2 Attagene cis-factorial NF-kB reporter mRNA; actives raise or lower the signal
Method in brief: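 Multiplexed cis-reporter assay in transiently transfected HepG2. 24 h treatment; RNA isolated, RT-PCR, labelled fragments resolved by CE. DMSO baseline.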

[5] = ATG_NRF2_ARE_CIS: Attagene CIS-FACTORIAL HepG2 Assay for human Nuclear Factor Erythroid 2 Related Factor 2 (NFR2) response to Antioxidant Response Elements (ARE) (AID 2282992); conditions: HepG2 Attagene ARE/NRF2 reporter, transcription factor activity; actives raise or lower the signal;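 for AC50: reporter mRNA level measured by RT-PCR and capillary electrophoresis fluorescence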
Method in brief: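 Transient MRTU transfection of HepG2; 24 h compound exposure; TriZol RNA, RT with oligo(dT), PCR, 6-FAM primer extension, HpaI cut, CE. Bidirectional fit vs DMSO.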

[6] = ATG_Oct_MLP_CIS: Attagene CIS-FACTORIAL HepG2 Assay for human Octamer-Binding Transcription Factor (Oct) (AID 2282993); conditions: HepG2 Attagene cis-factorial Oct reporter, mRNA; actives raise or lower the signal
Method in brief: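 HepG2, transient MRTU transfection, cis promoter elements; 24 h dosing; RT-PCR/CE fluorescence read-out of reporter mRNA; fit both directions vs DMSO.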

[7] = target: Cellular tumor antigen p53 (Homo sapiens) (UniProt P04637); assay: ATG_p53_CIS: Attagene CIS-FACTORIAL HepG2 Assay for human p53 Transcription Factor (AID 2282994); conditions: HepG2 p53 cis-element reporter, Attagene mRNA; actives raise or lower the signal
Chain of Cellular tumor antigen p53 (Homo sapiens) (P04637 whole entry, looked up): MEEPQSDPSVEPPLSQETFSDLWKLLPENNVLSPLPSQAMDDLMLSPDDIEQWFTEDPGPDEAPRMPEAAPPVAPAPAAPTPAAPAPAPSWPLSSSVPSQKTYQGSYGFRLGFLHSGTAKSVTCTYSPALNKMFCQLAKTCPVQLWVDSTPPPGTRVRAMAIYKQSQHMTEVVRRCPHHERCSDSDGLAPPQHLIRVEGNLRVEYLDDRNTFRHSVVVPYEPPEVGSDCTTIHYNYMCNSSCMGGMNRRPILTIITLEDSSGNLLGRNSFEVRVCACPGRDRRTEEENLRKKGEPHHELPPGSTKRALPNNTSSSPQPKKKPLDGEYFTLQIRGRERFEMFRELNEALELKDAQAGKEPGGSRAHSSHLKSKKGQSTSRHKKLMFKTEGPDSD
Method in brief: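 HepG2, transient MRTU transfection (cis promoter elements, endogenous TFs); 24 h dosing; RNA isolation, RT-PCR, 6-FAM primer extension, HpaI digest, CE fluorescence; bidirectional fit vs DMSO.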

[8] = BSK_3C_TissueFactor: BioMAP Diversity Plus: 3C Assay for Tissue Factor Biomarker Activity (AID 2282997); conditions: BioMAP 3C HUVEC, tissue factor biomarker readout; actives raise or lower the signal
Method in brief: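 Endothelial monolayers (human umbilical vein, primary) are dosed, incubated 24 h, and assayed for Tissue Factor by ELISA; DMSO serves as negative control for bidirectional fitting.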

[9] = BSK_3C_uPAR: BioMAP Diversity Plus: 3C Assay for Urokinase-type plasminogen activator receptor (uPAR) Biomarker Activity (AID 2282998); conditions: BioMAP 3C HUVEC, uPAR biomarker ELISA; actives raise or lower the signal
Method in brief: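 A multiplexed primary-cell system built on human umbilical vein endothelium was used, with chemical present for 24 h before reading. Cell-surface uPAR was detected by ELISA; signal change in either direction counted against DMSO.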

[10] = BSK_4H_Eotaxin3: BioMAP Diversity Plus: 4H Assay for Eotaxin 3 Biomarker Activity (AID 2283000); conditions: primary human endothelial cells (HUVEC); actives raise or lower the signal;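 note: CCL26 protein level quantified by ELISA in parallel with SRB cytotoxicity check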
Method in brief: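 ELISA quantitation of CCL26 (Eotaxin-3) protein from chemically dosed human vascular endothelial cells at 24 h; increases and decreases both scored relative to DMSO-treated baseline.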

[11] = target: human Peroxisome Proliferator-activated Receptor alpha (PPARa), PPARA (gene 5465) (UniProt Q07869); assay: ATG_PPARa_TRANS: Attagene TRANS-FACTORIAL HepG2 Assay for human Peroxisome Proliferator-activated Receptor alpha (PPARa) (AID 2283001; active = hit-call score of the fitted dose curve at least 0.9, where 1 is the maximum)
Chain of human Peroxisome Proliferator-activated Receptor alpha (PPARa), PPARA (gene 5465) (Q07869 whole entry, looked up, the tested form may be a part): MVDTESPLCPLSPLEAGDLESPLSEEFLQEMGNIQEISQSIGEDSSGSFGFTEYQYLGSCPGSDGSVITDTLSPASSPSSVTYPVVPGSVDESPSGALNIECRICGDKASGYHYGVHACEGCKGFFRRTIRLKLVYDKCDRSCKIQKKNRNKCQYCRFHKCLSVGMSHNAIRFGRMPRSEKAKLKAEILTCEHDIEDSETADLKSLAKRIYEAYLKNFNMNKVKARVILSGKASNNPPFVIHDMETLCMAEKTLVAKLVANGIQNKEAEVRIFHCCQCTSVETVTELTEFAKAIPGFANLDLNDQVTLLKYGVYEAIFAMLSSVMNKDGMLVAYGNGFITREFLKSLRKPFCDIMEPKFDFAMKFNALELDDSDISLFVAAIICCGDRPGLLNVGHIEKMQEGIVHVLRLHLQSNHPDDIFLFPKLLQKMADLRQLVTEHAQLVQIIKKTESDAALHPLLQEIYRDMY
Method in brief: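 Reporter transcripts from GAL4-UAS units in transfected HepG2 were quantified 24 h after dosing. Detection used reverse transcription, PCR, fluorescent primer extension and capillary electrophoresis, with DMSO as baseline.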

[12] = target: human Peroxisome Proliferator-activated Receptor delta (PPARd), PPARD (gene 5467) (UniProt Q03181); assay: ATG_PPARd_TRANS: Attagene TRANS-FACTORIAL HepG2 Assay for human Peroxisome Proliferator-activated Receptor delta (PPARd) (AID 2283002; active = hit-call score of the fitted dose curve at least 0.9, where 1 is the maximum)
Chain of human Peroxisome Proliferator-activated Receptor delta (PPARd), PPARD (gene 5467) (Q03181 whole entry, looked up, the tested form may be a part): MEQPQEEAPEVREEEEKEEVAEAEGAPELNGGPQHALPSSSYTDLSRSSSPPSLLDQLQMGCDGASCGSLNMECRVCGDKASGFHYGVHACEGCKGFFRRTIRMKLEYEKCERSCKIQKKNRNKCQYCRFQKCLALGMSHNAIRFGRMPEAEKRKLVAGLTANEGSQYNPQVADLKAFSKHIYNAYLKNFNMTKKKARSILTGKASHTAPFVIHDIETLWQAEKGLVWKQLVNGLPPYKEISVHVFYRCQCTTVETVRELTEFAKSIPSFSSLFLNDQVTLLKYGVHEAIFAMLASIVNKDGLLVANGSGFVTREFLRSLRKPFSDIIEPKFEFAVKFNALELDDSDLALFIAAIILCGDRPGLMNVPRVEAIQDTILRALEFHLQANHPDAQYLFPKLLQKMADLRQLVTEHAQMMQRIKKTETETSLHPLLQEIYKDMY
Method in brief: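 Read-out is induced reporter mRNA, quantified by RT-PCR with fluorescent labelling and capillary electrophoresis after 24 h dosing. Cells are HepG2 transiently carrying multiple GAL4-UAS reporter units driven by exogenous NR-GAL4 chimeras; DMSO serves as baseline.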

[13] = read-out: Intercellular Adhesion Molecule 1 (ICAM1), ICAM1 (gene 3383); assay: BSK_3C_ICAM1: BioMAP Diversity Plus: 3C Assay for Intercellular Adhesion Molecule 1 (ICAM1) Biomarker Activity (AID 2283003); conditions: primary human endothelial cells (HUVEC); actives raise or lower the signal
Method in brief: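 Primary human umbilical vein endothelial cells in the BioMAP 3C system were exposed to chemicals for 24 h, then ICAM-1 was quantified by ELISA. Activity was fitted bidirectionally against the DMSO negative control baseline.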

[14] = target: Retinoic acid receptor alpha (Homo sapiens) (UniProt P10276); assay: ATG_RARa_TRANS: Attagene TRANS-FACTORIAL HepG2 Assay for human Retinoic Acid Receptor alpha (RARa) (AID 2283005; active = hit-call score of the fitted dose curve at least 0.9, where 1 is the maximum)
Chain of Retinoic acid receptor alpha (Homo sapiens) (P10276 whole entry, looked up, the tested form may be a part): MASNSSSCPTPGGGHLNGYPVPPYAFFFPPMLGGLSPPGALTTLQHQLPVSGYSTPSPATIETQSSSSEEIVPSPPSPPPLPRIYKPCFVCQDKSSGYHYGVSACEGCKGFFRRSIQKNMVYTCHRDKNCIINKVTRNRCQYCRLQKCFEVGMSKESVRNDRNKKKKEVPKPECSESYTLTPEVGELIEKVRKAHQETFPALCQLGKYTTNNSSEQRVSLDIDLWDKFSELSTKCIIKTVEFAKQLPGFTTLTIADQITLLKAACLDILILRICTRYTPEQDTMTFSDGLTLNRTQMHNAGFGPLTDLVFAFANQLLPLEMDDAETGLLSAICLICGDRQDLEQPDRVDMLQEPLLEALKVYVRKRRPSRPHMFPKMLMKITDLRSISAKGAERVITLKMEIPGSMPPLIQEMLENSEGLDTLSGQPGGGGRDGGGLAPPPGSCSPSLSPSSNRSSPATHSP
Method in brief: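 Reporter transcripts, measured by RT-PCR with fluorescent labeling and capillary electrophoresis after 24 h dosing, reflect activity of an exogenous human RARa–GAL4 fusion in transiently transfected HepG2. Fitted for increase relative to DMSO.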

[15] = BSK_3C_Proliferation: Cell Proliferation Assessment in the BioMAP Diversity Plus: 3C Assay (AID 2283006); conditions: primary human endothelial cells (HUVEC);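 for AC50: potency may reflect either rise or fall in cell number versus DMSO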
Method in brief: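 Human umbilical vein endothelial cells were grown sub-confluent and exposed to chemical for 48 h, then fixed with 10% TCA and stained with 0.1% sulforhodamine B; absorbance at 560 nm gave relative cell number, fitted bidirectionally against DMSO baseline.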

[16] = target: Peroxisome proliferator-activated receptor gamma (Homo sapiens) (UniProt P37231); assay: ATG_PPARg_TRANS: Attagene TRANS-FACTORIAL HepG2 Assay for human Peroxisome Proliferator-activated Receptor-gamma (PPARg) (AID 2283007; active = hit-call score of the fitted dose curve at least 0.9, where 1 is the maximum)
Chain of Peroxisome proliferator-activated receptor gamma (Homo sapiens) (P37231 whole entry, looked up): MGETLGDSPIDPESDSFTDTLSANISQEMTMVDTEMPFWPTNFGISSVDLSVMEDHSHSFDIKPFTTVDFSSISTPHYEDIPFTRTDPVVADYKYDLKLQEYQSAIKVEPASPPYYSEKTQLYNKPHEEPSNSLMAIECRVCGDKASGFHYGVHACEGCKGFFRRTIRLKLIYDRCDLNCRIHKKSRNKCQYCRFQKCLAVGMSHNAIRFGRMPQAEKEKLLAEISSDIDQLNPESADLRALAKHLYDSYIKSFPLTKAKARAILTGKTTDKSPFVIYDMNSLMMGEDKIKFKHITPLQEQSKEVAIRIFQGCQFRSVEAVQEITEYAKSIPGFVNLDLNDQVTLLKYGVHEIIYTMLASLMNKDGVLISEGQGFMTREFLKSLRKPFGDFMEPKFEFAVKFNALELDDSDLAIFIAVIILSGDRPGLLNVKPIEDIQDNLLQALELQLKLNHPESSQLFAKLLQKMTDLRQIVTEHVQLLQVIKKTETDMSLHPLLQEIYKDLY
Method in brief: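 Human hepatoma HepG2, transient MRTU transfection, 24 h treatment. mRNA reporter signal by RT-PCR plus capillary electrophoresis, fluorescence detection; fitted for increase over DMSO negative control.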

[17] = target: Nuclear receptor subfamily 1 group I member 2 (Homo sapiens) (UniProt O75469); assay: ATG_PXR_TRANS: Attagene TRANS-FACTORIAL HepG2 Assay for human Pregnane X Receptor (PXR) (AID 2283008; active = hit-call score of the fitted dose curve at least 0.9, where 1 is the maximum)
Chain of Nuclear receptor subfamily 1 group I member 2 (Homo sapiens) (O75469 whole entry, looked up, the tested form may be a part): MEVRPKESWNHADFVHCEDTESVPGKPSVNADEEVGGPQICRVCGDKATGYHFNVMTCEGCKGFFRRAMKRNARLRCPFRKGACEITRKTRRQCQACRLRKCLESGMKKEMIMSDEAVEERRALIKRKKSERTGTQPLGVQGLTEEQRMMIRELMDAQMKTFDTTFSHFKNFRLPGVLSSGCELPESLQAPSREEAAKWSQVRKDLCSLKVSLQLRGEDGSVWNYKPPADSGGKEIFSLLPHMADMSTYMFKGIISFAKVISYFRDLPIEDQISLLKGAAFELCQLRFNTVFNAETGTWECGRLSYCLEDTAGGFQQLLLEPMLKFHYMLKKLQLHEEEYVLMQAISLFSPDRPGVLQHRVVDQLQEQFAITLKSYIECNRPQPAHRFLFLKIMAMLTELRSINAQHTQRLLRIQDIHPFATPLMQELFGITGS
Method in brief: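 Read-out is fluorescence of labelled reporter cDNA fragments separated by capillary electrophoresis after RT-PCR and HpaI digestion. Source: HepG2 cells carrying PXR-GAL4/UAS reporter constructs, treated 24 h; activity fitted upward relative to DMSO.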

[18] = target: human Retinoic Acid Receptor beta (RARb), RARB (gene 5915) (UniProt P10826); assay: ATG_RARb_TRANS: Attagene TRANS-FACTORIAL HepG2 Assay for human Retinoic Acid Receptor beta (AID 2283004; active = hit-call score of the fitted dose curve at least 0.9, where 1 is the maximum)
Chain of human Retinoic Acid Receptor beta (RARb), RARB (gene 5915) (P10826 whole entry, looked up, the tested form may be a part): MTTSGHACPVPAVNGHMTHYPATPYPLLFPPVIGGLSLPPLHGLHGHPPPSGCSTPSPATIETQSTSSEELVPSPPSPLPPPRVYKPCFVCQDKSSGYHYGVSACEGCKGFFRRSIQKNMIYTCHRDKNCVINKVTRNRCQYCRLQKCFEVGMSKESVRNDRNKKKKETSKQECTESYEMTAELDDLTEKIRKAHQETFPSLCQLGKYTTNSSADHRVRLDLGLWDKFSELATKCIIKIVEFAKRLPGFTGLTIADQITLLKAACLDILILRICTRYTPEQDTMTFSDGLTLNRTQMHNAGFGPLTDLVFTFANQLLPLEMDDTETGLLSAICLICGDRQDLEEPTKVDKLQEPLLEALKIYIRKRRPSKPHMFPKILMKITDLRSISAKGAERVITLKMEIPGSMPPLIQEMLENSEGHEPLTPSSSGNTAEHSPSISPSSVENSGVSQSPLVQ
Method in brief: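 Fluorescent capillary-electrophoresis detection of GAL4-UAS reporter mRNA defines the endpoint, with induction over DMSO-treated wells scored as activity. Transiently transfected human hepatoma HepG2 cells expressing exogenous NR–Gal4 proteins are exposed to test chemicals for 24 h.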

[19] = BSK_3C_VCAM1: BioMAP Diversity Plus: 3C Assay for Vascular cell adhesion molecule 1 (VCAM1) Biomarker Activity (AID 2282999); conditions: BioMAP 3C HUVEC, VCAM1 ELISA, cytokine-stimulated; actives raise or lower the signal
Method in brief: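 Endothelial cells from human umbilical vein are treated with test chemical. At 24 h, VCAM-1 is measured by ELISA, and responses in either direction are fitted relative to DMSO.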

[20] = target: human Retinoic Acid Receptor gamma (RARg), RARG (gene 5916) (UniProt P13631); assay: ATG_RARg_TRANS: Attagene TRANS-FACTORIAL HepG2 Assay for human Retinoic Acid Receptor gamma (RARg) (AID 2283009; active = hit-call score of the fitted dose curve at least 0.9, where 1 is the maximum)
Chain of human Retinoic Acid Receptor gamma (RARg), RARG (gene 5916) (P13631 whole entry, looked up, the tested form may be a part): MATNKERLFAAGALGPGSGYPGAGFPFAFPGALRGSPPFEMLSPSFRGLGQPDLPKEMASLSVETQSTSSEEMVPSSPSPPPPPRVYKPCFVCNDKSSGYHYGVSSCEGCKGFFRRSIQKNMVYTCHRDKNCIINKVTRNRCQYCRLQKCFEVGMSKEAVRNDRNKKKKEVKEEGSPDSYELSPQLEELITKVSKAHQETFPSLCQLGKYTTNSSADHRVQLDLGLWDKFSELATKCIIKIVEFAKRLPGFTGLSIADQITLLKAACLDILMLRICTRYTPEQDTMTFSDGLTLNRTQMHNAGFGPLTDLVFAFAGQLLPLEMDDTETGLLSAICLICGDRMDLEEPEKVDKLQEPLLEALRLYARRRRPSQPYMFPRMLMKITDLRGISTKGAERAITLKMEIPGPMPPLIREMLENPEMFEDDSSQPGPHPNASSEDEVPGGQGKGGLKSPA
Method in brief: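 HepG2 cells transiently transfected with multiplexed reporter units expressing chimeric RARg-GAL4 and GAL4-UAS-driven reporters; 24 h compound exposure. Reporter mRNA quantified by RT-PCR with fluorescent labelling and capillary electrophoresis; gain-of-signal fitted relative to DMSO baseline.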

Measured: AC50

CN(C(=O)C(F)(F)C(F)(F)C(F)(F)F)[Si](C)(C)C
not listed: [18] | [19] | [20]
inactive: all other assays above

O=C=Nc1cccc2c(N=C=O)cccc12
active: [17] 0.628 µM
not listed: [11] | [14] | [16] | [19] | [20]
inactive: all other assays above

O=S(=O)(O)CCC(F)(F)C(F)(F)C(F)(F)C(F)(F)C(F)(F)C(F)(F)C(F)(F)C(F)(F)F
active: [5] 91.8 µM
not listed: [14] | [16] | [18] | [19] | [20]
inactive: all other assays above

O=S(=O)(Cl)C(F)(F)C(F)(F)C(F)(F)C(F)(F)C(F)(F)C(F)(F)C(F)(F)C(F)(F)F
active: [5] 70.3 µM | [9] 45.8 µM and 47.4 µM | [16] 34.9 µM
not listed: [20]
inactive: all other assays above

FC(F)(F)C(F)(F)C(F)(F)C(F)(F)C(F)(F)C(F)(F)CC[Si](Cl)(Cl)Cl
not listed: [12] | [14]
inactive: all other assays above

O=C(O)CCC(F)(F)C(F)(F)C(F)(F)F
not listed: [12] | [14] | [16] | [17] | [18] | [19] | [20]
inactive: all other assays above

C=CC(=O)OCCC(F)(F)C(F)(F)C(F)(F)C(F)(F)F
active: [5] 98.8 µM | [8] 22.2 µM and 26.3 µM | [15] 30 µM and 32.6 µM
not listed: [14] | [18] | [19] | [20]
inactive: all other assays above

From PubChem BioAssay (EPA / NIEHS)
